From PubChem BioAssay
The source made the active and inactive calls.

Columns and labels:
Albumin (Bos taurus) = Albumin (Bos taurus) (UniProt P02769); assay: bovine serum albumin binders on microarray, profiling panel, artefact control for SMM control protein annotation, biochemical, small-molecule microarray, Alexa647 label, 635/667 nm fluorescence (AID 1118); conditions: BSA-A647 binding, fluorescence 635 nm, higher = more signal;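 also: score merges 667 nm emission intensity and signal-to-noise per printed compound spot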
Sequence of Albumin (Bos taurus) (P02769 whole entry, looked up): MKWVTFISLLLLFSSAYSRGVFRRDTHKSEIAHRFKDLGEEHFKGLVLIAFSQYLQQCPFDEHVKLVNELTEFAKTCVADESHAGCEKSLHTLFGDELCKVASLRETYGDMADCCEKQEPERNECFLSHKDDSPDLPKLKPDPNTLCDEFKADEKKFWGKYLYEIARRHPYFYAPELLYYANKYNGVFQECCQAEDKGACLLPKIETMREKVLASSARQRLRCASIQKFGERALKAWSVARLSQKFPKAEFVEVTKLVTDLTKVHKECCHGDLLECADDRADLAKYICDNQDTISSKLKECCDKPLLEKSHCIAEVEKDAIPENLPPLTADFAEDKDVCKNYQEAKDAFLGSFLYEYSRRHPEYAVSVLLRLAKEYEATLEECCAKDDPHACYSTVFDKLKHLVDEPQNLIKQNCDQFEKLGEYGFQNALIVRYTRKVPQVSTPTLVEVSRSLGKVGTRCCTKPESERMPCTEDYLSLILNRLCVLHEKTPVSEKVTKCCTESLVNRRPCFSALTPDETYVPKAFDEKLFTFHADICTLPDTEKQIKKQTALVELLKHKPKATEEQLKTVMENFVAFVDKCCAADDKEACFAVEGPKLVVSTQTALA

[1] = small-molecule microarray binders of probe aXIP, primary screen, biochemical, NeuroSMM set, 635/667 nm fluorescence (AID 1119); conditions: higher = more signal, called active from +8 up or from −8 down;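 also: probe is the protein aXip251-270 applied at 1 µg/mL to compound-printed slides; binding of probe to printed compounds measured as 667 nm fluorescence plus signal to noise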
[2] = small-molecule binders of probe aNOTCH3, primary screen, biochemical, small-molecule microarray, 635/667 nm fluorescence (AID 1120); conditions: higher = more signal;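 also: probe is a biotin-tagged antibody raised against NOTCH3 rather than NOTCH3 protein; score merges spot fluorescence near 667 nm with spot signal to noise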
[3] = small-molecule binders of probe aNOTCH2, primary screen, biochemical, small-molecule microarray, 635/667 nm fluorescence (AID 1121); conditions: higher = more signal;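 also: score merges feature fluorescence read at 667 nm with its signal to noise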
[4] = biological target: Carbonic anhydrase 2 (Homo sapiens) (UniProt P00918); assay: CAII small-molecule binders, profiling panel, biochemical, small-molecule microarray, Alexa647-labelled CAII (AID 1122); conditions: CAII-A647 binding fluorescence, higher = more signal
[5] = COS7 lysate on small-molecule microarray, probe aHis, 635 nm (AID 1123); conditions: COS7 cell lysate, fluorescence, higher = more signal;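 also: z-score combines 667nm fluorescence intensity with signal-to-noise per printed compound spot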
[6] = compound binding in COS7 lysate, probe aLAP1, primary screen, cell lysate, small-molecule microarray (AID 1124); conditions: probe aLAP1, fluorescence, higher = more signal;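 also: lysate comes from COS7 cells expressing LAP1 and is applied at 0.3 µg/mL; score merges spot fluorescence near 667 nm with signal-to-noise over triplicate slides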
Sam68 (KHDRBS1) = assay: Sam68 small-molecule binders, primary screen, biochemical, small-molecule microarray, 635 nm fluorescence (AID 1125); conditions: small-molecule microarray binding, higher = more signal;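 also: score merges 667 nm channel intensity with signal to noise over triplicate slides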
[7] = system: Chordin-like protein 2 (CHRDL2); assay: CHRDL2 small-molecule binders, primary screen, biochemical, small-molecule microarray, 635 nm fluorescence (AID 1126); conditions: small-molecule microarray binding, fluorescence 635 nm; higher = more signal;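 also: printed compound slides probed with Chrdl2 protein at 4 µg/mL for 1 h at 4 C; score merges 667 nm emission intensity with signal to noise over three replicate slides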
[8] = biological target: Concanavalin-A (Canavalia ensiformis) (UniProt P02866); assay: ConA small-molecule binders, primary screen, artefact control for SMM control protein annotation, biochemical, small-molecule microarray, Alexa647 label, 635 nm (AID 1127); conditions: ConA-A647 binding fluorescence, higher = more signal;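 also: z combines 667 nm emission intensity with signal-to-noise across three replicate slides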
Sequence of Concanavalin-A (Canavalia ensiformis) (P02866 whole entry, looked up): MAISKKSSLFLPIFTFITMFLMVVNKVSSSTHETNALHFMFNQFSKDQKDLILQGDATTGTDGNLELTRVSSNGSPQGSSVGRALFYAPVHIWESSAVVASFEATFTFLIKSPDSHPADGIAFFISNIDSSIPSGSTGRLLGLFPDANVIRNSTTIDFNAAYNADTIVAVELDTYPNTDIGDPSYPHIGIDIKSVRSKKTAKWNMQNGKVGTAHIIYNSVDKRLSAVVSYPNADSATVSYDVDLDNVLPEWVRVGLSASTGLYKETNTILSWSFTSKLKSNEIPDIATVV

SMILES | composite z-score (Albumin (Bos taurus)) | composite Z-score [1] | composite z-score [2] | composite z-score [3] | composite z-score [4] | composite z-score [5] | composite z-score [6] | composite z-score (Sam68 (KHDRBS1)) | composite z-score [7] | composite z-score [8]
CN1C(=O)C2C=CC(C(O)c3ccc(F)cc3)N(N3CCCCC3)C2C1=O (stereo not given) | 0.853 | -0.908 (inactive) | 0.29 | 0.155 | 0.714 | 1.5 | 0.804 | 1.32 | -1.42 | 1.08
O=C1c2ccccc2[C@](Cc2ccccc2I)(C(=O)NC2CC2)[C@H](c2ccc(CO)cc2)N1Cc1ccccc1Cl | 0.0646 | -0.057 (inactive) | 0.265 | 0.0563 | 0.574 | 1.93 | 0.696 | 1.31 | 0.0424 | 0.997
Cc1ccc(-c2cccc(=O)o2)cc1 | -0.682 | -1.14 (inactive) | -0.15 | -0.108 | -0.501 | 0.0688 | 0.258 | -1.39 | 0.183 | -0.413
NC(=O)[C@@H]1[C@H]2C(=O)O[C@H](c3ccccc3)[C@H](c3ccccc3)N2[C@H](c2ccccc2OCCO)[C@@]12C(=O)Nc1ccc(C#CCCO)cc12 | 0.59 | -0.309 (inactive) | -0.218 | -0.147 | 0.71 | 0.663 | 0.148 | 0.13 | -0.68 | 1.18
[N-]=[N+]=NCc1ccccc1[C@H]1OC(c2ccc(OCCCO)cc2)=N[C@@]1(Cc1ccccc1N=[N+]=[N-])C(=O)N1CCCCC1 | -0.0584 | -0.202 (inactive) | 0.374 | 0.104 | 0.559 | 2.97 | 0.608 | 1.29 | 0.0975 | 0.988
COC(=O)C(CC#Cc1ccc2c(c1)[C@]1(C(=O)N2)[C@H](C(=O)N2CCc3cc(OC)c(OC)cc3C2)[C@H]2C(=O)O[C@H](c3ccccc3)[C@H](c3ccccc3)N2[C@@H]1c1ccc(OCCO)cc1)C(=O)OC | 0.438 | -0.715 (inactive) | 0.239 | -0.0664 | 0.413 | 2.17 | 0.969 | 1.31 | 0.506 | 0.942
O=C1O[C@H](c2ccccc2)[C@H](c2ccccc2)N2[C@H]1[C@@H](C(=O)N1CCN(c3ncccn3)CC1)[C@]1(C(=O)Nc3ccc(C#CCCO)cc31)[C@H]2c1ccccc1OCCO | 0.759 | -0.215 (inactive) | -0.0918 | -0.0533 | 0.556 | 2.03 | 1.38 | 1.3 | 0.231 | 1.11
O=C(N1CCOCC1)[C@@]1(CCS(=O)(=O)c2ccccc2)COC(c2ccc(OCCCO)cc2)=N1 | 0.39 | 0.667 (inactive) | -0.0073 | -0.191 | 0.704 | 2.45 | -0.0296 | 0.605 | -0.034 | -0.257
COCCCNC(=O)[C@@]1(Cc2ccccc2)COC(c2ccc(OCCCO)cc2)=N1 | 0.838 | 0.6 (inactive) | 0.0813 | -0.0307 | 0.739 | 3.02 | 0.77 | 1.31 | -0.554 | 0.825
Cc1cc(C)c(C(O)C2C=CC3C(=O)N(c4ccccc4)C(=O)C3N2Nc2ccccc2)c(C)c1 (stereo not given) | 0.767 | 0.0805 (inactive) | 0.236 | 0.294 | 0.781 | 2.13 | 0.0109 | 1.3 | -0.194 | 1.18
COc1ccc([Si](C)(C)[C@@H]2[C@@H](CCO)O[C@]3(C(=O)N(Cc4ccccc4)c4ccc(N5C(=O)COc6ccccc65)cc43)[C@H]2C)cc1 | 0.187 | 0.685 (inactive) | -0.0077 | -0.0731 | 0.426 | 0.841 | 0.719 | 0.929 | -0.237 | 0.822
CCCC[C@@H](O)C1=C(COc2ccccc2)Cn2c(=O)n(-c3ccccc3)c(=O)n2[C@H]1CO | -0.0711 | -0.116 (inactive) | -0.187 | -0.148 | -0.0781 | 0.725 | 0.148 | -0.247 | 0.0826 | -0.494
COC(=O)[C@]1(Cc2ccccc2CN=[N+]=[N-])N=C(c2ccc(OCCCO)cc2)O[C@@H]1c1ccccc1CN=[N+]=[N-] | -0.204 | -0.206 (inactive) | -0.0984 | -0.0079 | 0.651 | 1.75 | 0.838 | 0.877 | 0.31 | 0.951
O=C(C=C(CC(O)c1cccc(Cl)c1)OCCF)OCCF (stereo not given) | 0.912 | -0.361 (inactive) | -0.0903 | -0.0746 | 0.0119 | 0.143 | 0.624 | -2.33 | -0.594 | -0.444
CC(=O)NCCCC[C@@H]1NC(=O)[C@@H]2C[C@H](C(=O)NCCCC[N+](C)(C)C)[C@H](c3cccc(OCCO)c3)N2C1=O | -0.134 | 0.0725 (inactive) | 0.0426 | -0.125 | 0.799 | 0.661 | 0.331 | -1.33 | 0.349 | -0.0028
CCCCC(O)C1C=CC2C(=O)N(Cc3ccccc3)C(=O)C2N1n1cnnc1 (stereo not given) | -0.0045 | 0.406 (inactive) | 0.0039 | -0.101 | 0.644 | 1.4 | 0.0713 | 1.01 | -0.0652 | 0.216
COC(=O)[C@@]1(Cc2ccccc2N=[N+]=[N-])N=C(c2ccc(OCCCO)cc2)O[C@H]1c1ccccc1 | 0.371 | 0.17 (inactive) | -0.0377 | -0.0563 | 0.593 | 1.28 | 0.156 | 1.16 | -0.608 | 1.11

SMILES | composite z-score (Albumin (Bos taurus)) | composite Z-score [1] | composite z-score [2] | composite z-score [3] | composite z-score [4] | composite z-score [5] | composite z-score [6] | composite z-score (Sam68 (KHDRBS1)) | composite z-score [7] | composite z-score [8]
OCCCC1=CC(c2cccs2)N(Cc2cccc(OC(F)(F)F)c2)CC1 (stereo not given) | 0.659 | -0.0774 (inactive) | -0.147 | 0.072 | 0.389 | 0.0426 | 0.144 | -0.184 | -0.258 | -0.659
N#Cc1ccc(NN2C(C(O)c3ccccc3)C=CC3C(=O)N(c4ccccc4)C(=O)C32)cc1 (stereo not given) | 0.801 | 0.151 (inactive) | 0.222 | 0.0288 | 0.809 | 1.97 | 0.191 | 0.0437 | -0.605 | -0.0029
CC(C)(C)N1CC=CC23O[C@@H]4C=CCCOC(=O)C4[C@H]2C(=O)N(CCCO)[C@@H]3C1=O (stereo not given in full) | -2.01 | 0.494 (inactive) | -0.222 | -0.177 | 0.405 | -0.552 | -0.0817 | -1.76 | -0.487 | -3.17
C[C@H]1ON(c2ccccc2)[C@@H](c2ccccc2)[C@@H]1C(=O)N1C(=O)OC[C@@H]1c1ccccc1 | 0.0537 | 1.2 (inactive) | -0.0493 | -0.118 | 0.259 | 0.46 | -0.0222 | 0.44 | 0.424 | 0.0565
COc1ccc([Si](C)(C)[C@H]2[C@H](CCn3cc(CCO)nn3)O[C@@]3(C(=O)N(Cc4cccc(N5C(=O)c6cccc7cccc5c67)c4)c4ccccc43)[C@@H]2C)cc1 | 0.451 | 0.525 (inactive) | 0.0311 | -0.0974 | 0.584 | 0.791 | 1.65 | 1.22 | 0.438 | 1.11
O=C1N(CCS(=O)(=O)c2ccccc2)c2ccccc2[C@H]2OC(c3ccc(OCCCO)cc3)=N[C@@]12CCS(=O)(=O)c1ccccc1 | -1.18 | 1.11 (inactive) | 0.674 | 0.445 | 0.352 | 2.82 | 0.226 | 1.29 | 1.07 | 1.16
CC(C)C[C@@H]1NC(=O)[C@@H]2C[C@H](C(=O)NCCCC[N+](C)(C)C)[C@H](c3cccc(OCCO)c3)N2C1=O | -1.59 | 0.0578 (inactive) | 0.116 | -0.0999 | 0.479 | 0.432 | 0.255 | 0.82 | 1.44 | 0.496
C=CC[C@@]1(C(=O)NCCN2CCOCC2)N=C(c2ccc(OCCCO)cc2)O[C@@H]1c1ccccc1 | 0.262 | -0.288 (inactive) | 0.291 | -0.0907 | 0.673 | 2.52 | 0.871 | 1.12 | 1.4 | 0.608
O=C1C2C=CC(C(O)c3cccc4ccccc34)N(Nc3ccccc3)C2C(=O)N1c1ccccc1 (stereo not given) | 0.571 | 0.739 (inactive) | 0.277 | 0.0312 | 0.655 | 2.28 | 1.47 | 0.983 | 0.724 | 0.89
COc1ccc(C#Cc2ccc3c(c2)[C@]2(C(=O)N3)[C@H](C(=O)O)[C@H]3C(=O)O[C@H](c4ccccc4)[C@H](c4ccccc4)N3[C@@H]2c2ccc(OCCO)cc2)cc1 | 0.92 | 0.655 (inactive) | 0.364 | 0.0572 | 0.421 | 1.84 | 0.714 | 1.29 | 0.245 | 1.13
O=C1OCC=C[C@H]2OC34C=CCN(CCN5CCOCC5)C(=O)[C@H]3N(CCCCCO)C(=O)[C@@H]4[C@@H]12 (stereo not given in full) | 0.485 | -0.232 (inactive) | 0.0694 | -0.117 | 0.829 | 2.03 | -0.723 | -0.229 | 0.129 | 0.476
O=C1N(CCS(=O)(=O)c2ccccc2)Cc2ccccc2C[C@@]12COC(c1ccc(OCCCO)cc1)=N2 | -0.0401 | 0.319 (inactive) | 0.384 | -0.0651 | 0.585 | 2.55 | 0.203 | 1.32 | 0.825 | 1.17
CCOC(=O)C1=CC[C@@H](c2cccc(Br)c2)N(S(=O)(=O)c2ccc(C)cc2)[C@H]1c1ccc([N+](=O)[O-])cc1 | 0.861 | 0.338 (inactive) | 0.0116 | -0.0856 | 0.586 | 2.45 | 0.885 | 1.08 | 0.625 | 1
O=C1C[C@@](C(=O)O)(c2ccc([N+](=O)[O-])cc2)[C@@H](c2ccc(CO)cc2)N1CC12CC3CC(CC(C3)C1)C2 | 0.656 | -0.261 (inactive) | 0.18 | 0.0362 | 0.46 | 1.74 | 0.611 | 1.19 | -0.346 | 0.687
CC(C)CCC[C@@H](C)[C@H]1CC[C@@]2(C)C3=C(CC[C@]12C)[C@@]1(C)CC[C@H](OC(=O)c2ccc(N)cc2)C(C)(C)C1CC3 (stereo not given in full) | 0.0881 | -0.196 (inactive) | 0.0406 | -0.207 | 0.0778 | -0.221 | -0.252 | 0.401 | 0.456 | 0.462
CCOC(=O)C1=CCC(c2cccc(Cl)c2)O1 (stereo not given) | 0.581 | -0.214 (inactive) | 0.0357 | -0.0651 | 0.181 | 0.389 | -0.064 | 0.609 | -0.384 | 0.16
